Test results taken from the supplement of paper PMC5662767.
Counter-ions that a name gives are not always drawn.

Tested on: Drosophila S2 cl14 SmoIP sensor cells
Experiment: normalized SmoIP GFP fluorescence (untreated unstimulated = 0%, untreated Hh-stimulated = 100%); higher = more Smo activation sensor fluorescence
Settings: stimulation: Hh conditioned medium (+Hh); compound concentration: 2 uM; 24 h
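Also: flow cytometry read-out as median GFP intensity of gated cells, compounds added 30 min before Hh-conditioned or mock medium, mock-treated cells serving as unstimulated baseline.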

Row | Structure (SMILES) | normalized SmoIP GFP fluorescence [%]
1 | COc1ccc2[nH]c([S+]([O-])Cc3ncc(C)c(OC)c3C)nc2c1 (stereo not drawn) [Omeprazole] | 97
2 | CS(=O)(=O)c1cccc(CNc2nc(Nc3ccc4c(c3)CCC(=O)N4)ncc2C(F)(F)F)c1 | 209
3 | C[C@@]1(c2cc(-c3cncnc3)c(F)cc2F)CCSC(N)=N1 | 97
4 | Cc1cccc(-c2[nH]ncc2-c2ccc3ncccc3n2)n1 [repsox] | 109
5 | COC(=O)C1=C(C#N)NC(C)=C(C(=O)OC(C)C)C1c1cccc([N+](=O)[O-])c1 (stereo not drawn) [nilvadipine-arc029] | 110
6 | O=C1CCC(N2C(=O)c3ccccc3C2=O)C(=O)N1 (stereo not drawn) [Thalidomide] | 101

Same assay, conditions: stimulation: mock conditioned medium (-Hh); compound concentration: 2 uM; 24 h

Row | Structure (SMILES) | normalized SmoIP GFP fluorescence [%]
7 | Nc1ccc(C(=O)Nc2cccc(-c3nc(N4CCOCC4)c4oc5ncccc5c4n3)c2)cn1 | 5.45
8 | COc1ccccc1N1CCN(CC(O)COc2cccc3ccccc23)CC1 (stereo not drawn) [Naftopidil-Dihydrochloride] | -1.88
9 | c1cn2cc(-c3ccc4cn[nH]c4c3)nc(Nc3ccc(N4CCOCC4)cc3)c2n1 | 2.97
10 | COC(=O)N[C@H](C(=O)N[C@@H](Cc1ccccc1)[C@@H](O)CN(Cc1ccc(-c2ccccn2)cc1)NC(=O)[C@@H](NC(=O)OC)C(C)(C)C)C(C)(C)C [Atazanavir] | -0.0496
11 | COc1cc2c(Nc3ccc(NC(=O)c4ccccc4)cc3)ncnc2cc1OCCCN1CCOCC1 | 6.52
12 | C[C@]12CC[C@@H]3c4ccc(O)cc4CC[C@H]3[C@@H]1CCC2=O [Estrone] | 5.12
13 | CCN(CC)CC(=O)Nc1c(C)cccc1C [Lidocaine] | 2.97
14 | CC1=C(C(=O)Nc2cc3cn[nH]c3cc2F)C(c2ccc(C(F)(F)F)cc2)CC(=O)N1 (stereo not drawn) | -1.88
15 | CS(=O)(=O)c1cccc(CNc2nc(Nc3ccc4c(c3)CCC(=O)N4)ncc2C(F)(F)F)c1 | 71.5
16 | COc1c(C)c2c(c(O)c1C/C=C(\C)CCC(=O)OCCN1CCOCC1)C(=O)OC2 [Mycophenolate-mofetil-(CellCept)] | 5.98
17 | O=C(c1cc(Cc2n[nH]c(=O)c3ccccc23)ccc1F)N1CCN(C(=O)C2CC2)CC1 [AZD2281(Olaparib)] | 1.35
18 | OC[C@H]1O[C@@H](c2ccc(Cl)c(Cc3ccc(O[C@H]4CCOC4)cc3)c2)[C@H](O)[C@@H](O)[C@@H]1O | -7.78
19 | Nc1ncn([C@H]2C[C@H](O)[C@@H](CO)O2)c(=O)n1 [Decitabine] | 25.6
20 | CCNC(=O)c1noc(-c2cc(C(C)C)c(O)cc2O)c1-c1ccc(CN2CCOCC2)cc1 | 32.9
21 | COc1cc2c(Oc3ccc4[nH]c(C)cc4c3F)ncnc2cc1OCCCN1CCCC1 [Cediranib] | 52.4
22 | O=c1c(-c2ccc(O)cc2)coc2cc(O)cc(O)c12 [Genistein] | -0.804
23 | CC(C)C[C@H](NC(=O)[C@@H](NC(=O)c1cccc(-c2ccccc2)n1)[C@@H](C)O)B(O)O | 64.4
24 | NC(=O)c1cn(Cc2c(F)cccc2F)nn1 [Rufinamide] | 1.89
25 | O=C(Nc1ccc(OC(F)(F)F)cc1)c1sccc1NCc1ccnc2ccccc12 | 9.86

Row | Structure (SMILES) | normalized SmoIP GFP fluorescence [%]
26 | C[C@@]1(c2cc(-c3cncnc3)c(F)cc2F)CCSC(N)=N1 | 10.2
27 | Cc1cccc(-c2[nH]ncc2-c2ccc3ncccc3n2)n1 [repsox] | -0.378
28 | COC(=O)C1=C(C#N)NC(C)=C(C(=O)OC(C)C)C1c1cccc([N+](=O)[O-])c1 (stereo not drawn) [nilvadipine-arc029] | -17
29 | OC(CCN1CCCCC1)(c1ccccc1)C1CC2C=CC1C2 (stereo not drawn) [Biperiden-hydrochloride] | 2.64
30 | COc1ccc2cc(-c3nc(-c4ccc([S+](C)[O-])cc4)[nH]c3-c3ccncc3)ccc2c1 (stereo not drawn) [Tie2-kinase-inhibitor] | 21.9
31 | C#CCC(Cc1cnc2nc(N)nc(N)c2n1)c1ccc(C(=O)N[C@@H](CCC(=O)O)C(=O)O)cc1 (stereo partly drawn) [Pralatrexate(Folotyn)] | 13.3
32 | COc1cc2nccc(Oc3ccc(NC(=O)C4(C(=O)Nc5ccc(F)cc5)CC4)cc3)c2cc1OC | 3.51
33 | CCOC(=O)[C@H](CCc1ccccc1)N[C@H]1CCc2ccccc2N(CC(=O)O)C1=O [Benazepril-hydrochloride] | 1.35
34 | c1cnc2cc3c(cc2n1)[C@@H]1CNC[C@H]3C1 [Varenicline-tartrate] | 2.97
35 | C=CC(=O)Nc1cccc(Sc2nc(Nc3ccc(N4CCN(C)CC4)cc3)ncc2Cl)c1 | 36.2
36 | CCOC(=O)[C@H]1O[C@@H]1C(=O)N[C@@H](CC(C)C)C(=O)NCCC(C)C [Aloxistatin] | 3.51
37 | COc1cc(Nc2ncc(F)c(Nc3ccc4c(n3)NC(=O)C(C)(C)O4)n2)cc(OC)c1OC [R406(free-base)] | 9.32
38 | Cc1nc(C(=O)NCC(=O)O)c(O)c2ccc(Oc3ccccc3)cc12 | 11
39 | O=C1CCC(N2C(=O)c3ccccc3C2=O)C(=O)N1 (stereo not drawn) [Thalidomide] | 4.26
40 | N#CC(=C(/N)Sc1ccccc1N)/C(C#N)=C(/N)Sc1ccccc1N | 23.1
41 | CCOC(=O)N1CCC(=C2c3ccc(Cl)cc3CCc3cccnc32)CC1 [Loratadine] | 11
42 | CN(C)C(=O)c1ccc(S(=O)(=O)c2ccc(NC(=O)[C@@](C)(O)C(F)(F)F)c(Cl)c2)cc1 | -2.1
43 | COc1cc(Nc2nc3ccccc3nc2NS(=O)(=O)c2ccc(NC(=O)c3ccc(C)c(OC)c3)cc2)cc(OC)c1 | 5.66
